# Laboratory results as given in the supplement of paper PMC12350171.
# Counter-ions that a name gives are not always drawn.
# Tested on: P. vulgatus WT
# Experiment: growth AUC normalised to DMSO control (median) (fraction of control); higher = less growth inhibition, active = hit call of the paper
# Details: 20 µM;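 active = normalised median growth AUC below 0.1 of DMSO control; inactive = AUC 0.1 or higher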
# Outline: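 Area under the growth curve, calculated by the trapezoidal rule up to entry into stationary phase, was normalised to vehicle wells on the same plate. Strains had been passaged twice overnight without oxygen and then grown in mGAM in 96-well plates from OD578 0.01, each with an approved-drug library compound at 20 μM in 1% DMSO. OD578 was read hourly over 24 h in an anaerobic incubator, and the median of three biological replicates is given.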
# 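Also: active when median AUC fell below 0.1.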
row,SMILES,growth AUC normalised to DMSO control
1,O=C1C(=O)c2ccccc2C(O)=C1C1CCC(c2ccc(Cl)cc2)CC1 (stereo not drawn) [Atovaquone],1.02 (inactive)
2,NC(N)=Nc1nc(CSCCN/C=N/S(=O)(=O)c2ccc(Br)cc2)cs1 [Ebrotidine],1.01 (inactive)
3,O=C(O)c1cc(/N=N/c2ccc(S(=O)(=O)Nc3ccccn3)cc2)ccc1O [Sulfasalazine],1.02 (inactive)
4,C[C@]12CC[C@@H]3c4ccc(O)cc4CC[C@H]3[C@@H]1C[C@@H](O)[C@@H]2O [Estriol],0.978 (inactive)
5,Cn1c(=O)c2nc[nH]c2n(C)c1=O [Theophylline monohydrate],1.01 (inactive)
6,COc1cc([C@@H]2c3cc4c(cc3[C@@H](O[C@@H]3O[C@@H]5CO[C@@H](C)O[C@H]5[C@H](O)[C@H]3O)[C@H]3COC(=O)[C@H]23)OCO4)cc(OC)c1O [Etoposide],1.09 (inactive)
7,CCOCC(O)COc1ccc(NC(=O)CC[S+](C)C)cc1 (stereo not drawn) [Suplatast Tosylate],1.01 (inactive)
8,CC(C(=O)O)c1ccc(N2CC=CC2)c(Cl)c1 (stereo not drawn) [Pirprofen],1.06 (inactive)
